In the library only some 4.4% were active in any assay of this set; here they are far more common.
tim23-1 inh = growth inhibitors of tim23-1 mutant yeast; 330,000 compounds, 1.3% hits; S. cerevisiae tim23-1 growth, BacTiter-Glo luminescence, 24 h; inhibition, % at 20 µM;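 active means growth inhibition of the mutant yeast at or above 50%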;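 further: temperature-sensitive mutant grown at 25 °C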
tim10-1 inh = inhibits growth of tim10-1 mutant yeast | AID 463190 | 330,000 compounds, 2.2% hits | inhibition, % at 20 µM | S. cerevisiae tim10-1 ts strain growth, BacTiter-Glo, 24 h;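 active means inhibition of at least 40%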;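 further: mutant grown at 25 °C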
Mot1-301 SUMO = inhibitors of SUMOylation pathway: yeast Mot1-301 growth rescue | growth rescue, % at 18.8 µM | 320,000 compounds, 1% hits | S. cerevisiae Mot1-301 growth rescue, ATP luminescence, 38.5C; percent above DMSO median, 100 means doubled;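 active means every valid replicate shows activation above 250% relative to neutral control wells; inactive means the rest, any valid replicate at or below 250%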
TIM10 inh = TIM10 yeast growth inhibition; S. cerevisiae TIM10 strain growth, BacTiter-Glo luminescence, 24 h; inhibition, % at 10 µM; 330,000 compounds, 1.4% hits;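 active means inhibition of 40% or more at the single tested concentration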;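 further: wild-type TIM10 isogenic control strain grown at permissive 25 °C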
PfHsp90 yeast 2 = reduces growth (ATP signal) of yeast expressing P. falciparum Hsp90. 310,000 compounds, 0.32% hits. S. cerevisiae expressing PfHsp90, BacTiter-Glo ATP, 48 h; yeast lacking PDR1 and PDR3 efflux regulators. inhibition, % at 9.4 µM;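 active means every replicate shows inhibition above about 80%, whatever the replicate mean, limit read from the data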
Mot1 SUMO dose = inhibits SUMO pathway, affecting Mot1-301 yeast growth; shares compounds with Mot1-301 SUMO; S. cerevisiae Mot1-301 galactose growth, ATP luminescence, 24 h; -100 = growth of slx-deleted rescue strain; growth activity, percent, % at 42 µM; 2,300 tested, under 10 active; AID 493004;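 active means Signal drops as the depositor expects, and the fitted half-maximal dose is no more than ten times the top valid tested dose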;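 further: more negative values mean stronger growth rescue toward the control strain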
Hits are given with their value; n = inactive; x = not tested or not shown; + = active, no number.

SMILES	tim23-1 inh	tim10-1 inh	Mot1-301 SUMO	TIM10 inh	PfHsp90 yeast 2	Mot1 SUMO dose
COc1ccc(-n2nc3c(c2NC(=O)C2CC(=O)N(c4ccccc4)C2)CS(=O)(=O)C3)cc1 (centres undefined)	n	n	n	n	n	x
C/C(O)=C(\N=Nc1cc(C)ccc1O)C(N)=O	n	n	+	n	n	n
O=C(OCC(=O)N1CCN(c2ccccc2)CC1)c1cccc(Cl)c1	n	n	n	n	n	x
COC(=O)c1ccc(NC(=O)CCN2C(=O)C3CC=CCC3C2=O)cc1 (centres undefined)	n	n	n	n	n	x
O=C(CSc1cccc2cccnc12)Nc1cc(C(=O)O)cc(C(=O)O)c1	n	n	577.2	n	n	n
CC(C)CCn1c(C(C)O)nc2ccccc21 (centres undefined)	n	n	433	n	n	n
Cc1[nH]c2ccccc2c1C(C[N+](=O)[O-])c1cccc(O)c1 (centres undefined)	n	n	n	n	x	x
O=C1CN(C(=O)COC(=O)CCNS(=O)(=O)c2ccc(Cl)cc2)c2ccccc2N1	n	n	365	n	n	n
Cc1oc2c(c1C(=O)O)C(=O)c1ccccc1C2=O	n	n	n	n	n	x
CCN(CC)S(=O)(=O)c1ccc(NC(=O)C(C)N(c2ccccc2)S(C)(=O)=O)cc1 (centres undefined)	n	n	+	n	n	n
COc1ccc(N2Cc3ccccc3C2=O)cc1	n	n	n	n	n	x
CCCn1c(SC(C)C(=O)NCC2CCCO2)nc2sc(CC)cc2c1=O (centres undefined)	n	n	465.7	n	n	n
Cc1cccc(OCC(O)CN2C(C)(C)CC(O)CC2(C)C)c1 (centres undefined)	n	n	571	n	n	n
COc1ccc(-c2cc(=O)[nH]c3ccccc23)cc1	n	n	n	n	n	x
CCCc1nc2oc3cc(OC)ccc3c(=O)c2c(=O)n1CCc1ccccc1	n	n	n	n	n	x
O=C(CCNC(=O)c1ccccc1)Nc1cccnc1	n	n	455.2	n	n	n
Cc1ccc(OCC(=O)NNC(=O)C2CC(=O)N(c3ccc4c(c3)OCCO4)C2)cc1 (centres undefined)	n	n	n	n	x	x
Nc1nc2ccccc2cc1-c1cccs1	n	n	435	n	n	n
COc1ccc2c(C(=O)CN3CC(C)OC(C)C3)c[nH]c2c1 (centres undefined)	n	n	390	n	n	n
CC(C)NC(=S)N(C)C1(c2ccccc2Cl)CCCCC1=O (centres undefined)	n	n	n	n	n	x
O=c1[nH]cnc2cc(-c3ccc(Br)cc3)sc12	n	n	n	n	n	x
CCC1SC2=NC(C)=C(C(=O)OCCOC)C(c3ccc(C(=O)OC)cc3)N2C1=O (centres undefined)	n	n	832	n	n	n
O=C(NCCc1ccc(OC(F)F)cc1)C1CC(=O)N(c2ccc3c(c2)OCCO3)C1 (centres undefined)	n	n	n	n	n	x
NC(=S)N/N=C/c1cccc(O)c1O	n	n	630	n	n	n
COc1cc(C)ccc1Oc1ncnc(N)c1[N+](=O)[O-]	n	n	n	n	n	x
SMILES	tim23-1 inh	tim10-1 inh	Mot1-301 SUMO	TIM10 inh	PfHsp90 yeast 2	Mot1 SUMO dose
CCCn1c(N)c(C(=O)CSc2nc3ncc(Cl)cc3[nH]2)c(=O)[nH]c1=O	n	n	n	n	n	x
O=C(CSc1nnc2ccccn12)NNC(=O)c1ccc(Cl)cc1	n	n	598.7	n	x	n
Cc1ccc(N2CC(C(=O)N3CCCCCC3)CC2=O)cc1 (centres undefined)	n	n	n	n	n	x
CCOc1ccc(NC(=O)CNc2ccc(C)cc2Cl)cc1	n	n	811	n	x	n
Oc1ccccc1/C=N/Nc1nc2ccccc2o1	n	n	n	n	n	x
Cc1nc(CCNC(=O)c2ccccc2)cs1	n	n	641	n	n	n
Cn1c(CSc2nc3ccccc3s2)nnc1SCC(=O)NCCN1CCOCC1	n	n	913	n	n	n
CCCCn1nc(C(=O)N(CC)CC(=O)Nc2c(F)cccc2F)c2ccccc2c1=O	n	n	n	n	n	x
CC(OC(=O)c1cc(S(=O)(=O)N2CCOCC2)ccc1F)C(=O)NCc1ccc2c(c1)OCO2 (centres undefined)	n	n	374	n	n	n
c1ccc2c(c1)OCCOCCOc1ccccc1OCCOCCO2	n	n	734.9	n	n	n
CC(C)=CC(=O)N1CCCC(N2CCN(c3ccc(F)cc3)CC2)C1 (centres undefined)	n	n	+	n	n	n
O=C(CSc1nnc(-c2ccc(Br)cc2)o1)Nc1cccc2ccccc12	n	n	663.4	n	n	n
O=C1NC(c2ccccc2)C(C(=O)c2cccs2)C(O)(C(F)(F)F)N1 (centres undefined)	n	n	374	n	n	n
Cc1ccc(S(=O)(=O)N2CCN(C(=O)CSc3ncn[nH]3)CC2)cc1	n	n	n	n	n	x
Cn1c(=O)c2c(ncn2CC(=O)OCC(=O)Nc2ccc(Cl)cc2)n(C)c1=O	n	n	847	n	n	n
CC(=O)c1ccc(C(=O)N2CCCC(N3CCN(c4ccc(F)cc4)CC3)C2)s1 (centres undefined)	n	n	507.9	n	n	n
COC(=O)c1ccc(CSc2nnnn2-c2ccccc2)o1	n	n	+	n	n	n
CC(=O)N1CCc2cc(S(=O)(=O)NC(C(=O)NC(C)c3ccccc3)C(C)C)ccc21 (centres undefined)	n	n	n	n	n	x
O=C1OCCN1C(=O)[C@H]1[C@H](c2ccc(Cl)cc2)C(c2ccccc2)=NN1c1ccccc1	n	n	x	n	n	x
C=CCn1cc(C(C)=O)c(=O)[nH]c1=O	n	n	610	n	n	n
COc1ccccc1CNc1ncnc2nc[nH]c12	n	n	671	n	n	n
Cc1ncc(NS(=O)(=O)c2ccc(N)cc2)nc1C	x	x	x	x	n	x
O=C(Nc1ccc2c(c1)oc1ccc(S(=O)(=O)N3CCCC3)cc12)C1CC1	n	n	n	n	n	x
O=C(Nc1ccccc1Br)C1CCN(C(=O)Cc2ccccc2)CC1	n	n	n	n	n	x
CCOC(=O)c1c(/N=C/C2C(=O)CCCC2=O)sc2c1CCCC2	n	n	467	n	n	n
SMILES	tim23-1 inh	tim10-1 inh	Mot1-301 SUMO	TIM10 inh	PfHsp90 yeast 2	Mot1 SUMO dose
COc1ccc(CCN(C)CCCC(C#N)(c2ccc(OC)c(OC)c2)C(C)C)cc1OC (centres undefined)	x	x	x	x	n	n
COc1ccc2c(c1)NC(c1cc(Cl)cc(Cl)c1O)c1cccn1-2 (centres undefined)	n	n	x	n	n	x
O=C(Cc1ccc(Cl)cc1)NN1C(=O)c2ccccc2C1=O	n	n	n	n	n	x
O=C(CSCc1ccc(Cl)cc1)NCCSCc1ccco1	n	n	n	n	n	x
Cc1onc(-c2ccccc2Cl)c1C(=O)c1ccccc1	n	n	n	n	n	x
CCN(C(=O)Cn1c(=O)oc2ccccc21)c1cccc(C)c1	n	n	628	n	n	n
Cc1ccccc1C(=O)Nc1cccc(NC(=S)NC(=O)c2cccs2)c1	n	n	n	n	n	x
